The whole screen tested about 68,000 compounds, of which about 25 (0.04%) showed an effect of 50% or more. The full list was thinned out, with strong results kept by preference.

The target in this assay is T1, Methionyl-tRNA synthetase, putative (Leishmania donovani (strain BPK282A1)) (UniProt E9BF75).
T1 sequence (whole entry): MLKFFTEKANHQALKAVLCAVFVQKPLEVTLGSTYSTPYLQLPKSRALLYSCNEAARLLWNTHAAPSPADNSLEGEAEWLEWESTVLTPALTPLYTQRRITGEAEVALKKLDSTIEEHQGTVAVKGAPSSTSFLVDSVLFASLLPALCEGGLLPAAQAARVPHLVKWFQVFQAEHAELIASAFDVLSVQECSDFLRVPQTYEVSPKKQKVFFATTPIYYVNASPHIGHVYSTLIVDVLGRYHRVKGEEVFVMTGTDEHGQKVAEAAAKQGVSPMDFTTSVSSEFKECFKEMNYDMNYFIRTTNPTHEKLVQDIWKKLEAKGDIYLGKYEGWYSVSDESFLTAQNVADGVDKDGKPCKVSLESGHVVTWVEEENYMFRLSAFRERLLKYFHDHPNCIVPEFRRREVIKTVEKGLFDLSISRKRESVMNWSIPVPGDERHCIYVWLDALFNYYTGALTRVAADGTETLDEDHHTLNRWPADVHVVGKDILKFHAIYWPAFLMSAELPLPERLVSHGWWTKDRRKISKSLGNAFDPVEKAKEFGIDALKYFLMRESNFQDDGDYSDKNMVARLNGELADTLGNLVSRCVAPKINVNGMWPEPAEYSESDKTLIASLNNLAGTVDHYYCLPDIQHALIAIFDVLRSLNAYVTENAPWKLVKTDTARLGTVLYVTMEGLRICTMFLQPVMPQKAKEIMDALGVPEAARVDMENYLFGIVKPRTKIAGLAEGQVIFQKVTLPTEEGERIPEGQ
Put plainly: Leishmania donovani Methionine tRNA synthetase (LdMetRS):v6. Primary screen assay. The format is functional. Also noted: conc 80 nM, time 150 minutes.
As for `O=C([C@@H]1COC[C@H]2CN(C3CCCCC3)C[C@H]21)N1CCOCC1`, the inhibition came to 14.6%.
On to `CC(C)N1CCN(c2ccc3ccc(C(=O)NC4CCCC4)cn23)CC1`, for which the inhibition is 30.2%.
With `COCC(=O)N1C[C@@H]2CCCO[C@@H]2[C@H](N(C)Cc2ccco2)C1` the figure was -6.25%; with `c1ccc(CN2C[C@H]3CC[C@@H]2CN(Cc2nnc(C4CC4)o2)C3)cc1`, 12.8%; with `Cc1noc(C)c1CN1CC[C@H]2OCC[C@@H](C(=O)NCC3CC3)[C@H]2C1`, 14.8%.
Then `CC(C)c1nnc(NCCS(C)(=O)=O)s1`, with 1.24%; and `Cc1nc(CC(=O)N2c3ccccc3OCC2C)cs1` (configuration not stated), with 6.21%.
Consider `O=C(c1ccsc1)N1C[C@H](N2CCOCC2)[C@@H]2OCCC[C@@H]21`, for which the inhibition was 13.9%.
On to `CNC(=O)[C@H]1C[C@@H]2CN(Cc3ccccc3)C[C@H]1O2`, for which the inhibition was found to be 15.9%.
With `O=S(=O)(C1CC1)N1C[C@@H]2CN(Cc3ccoc3)CCO[C@@H]2C1`, the inhibition turned out to be 8.7%.
In the case of `NC1CCN(C2CCN(c3ccc(-c4ccco4)cc3)CC2)CC1`, the inhibition came out at 42.5%.
With `CN(C)C(=O)N1CCN(c2ccc3ccc(C(=O)NC4CC4)cn23)CC1` the figure was 20.2%; with `CC(C)c1nc(N2CCC(N3CCSCC3)CC2)c2cnn(C)c2n1`, 12.3%; with `CCS(=O)(=O)CCNC(=O)[C@@]12CNC[C@@H]1CN(C1CCCC1)C2`, 6.92%.
As for `COCCNC(=O)c1ccc2ccc(N(C)CC3CC3)n2c1`, the inhibition was found to be 22.1%.
Then `Cc1nc(CN2C[C@@H]3CN(C(=O)c4ccnnc4)C[C@@H]3C2=O)cs1`, with 13.1%; and `CCCN1C[C@H]2CC[C@@H]1CN(Cc1cccc(O)c1)C2`, with 3.78%; and `CO[C@H]1C[C@@H]2CN(C(=O)c3cc4ccc(F)cc4[nH]3)C[C@@H]2C1`, with 13.3%.
Consider `Cc1occc1C(=O)N1C[C@@H]2OCCN(c3ncccn3)[C@@H]2C1`, for which the inhibition is 9.59%.
Then `O=C(O)CC1COCCN1C(=O)C1(c2ccc(Cl)cc2)CCC1` (configuration not stated), with 52.2%; and `Cc1cccc(CN2CC[C@H]3CO[C@H](CNC(=O)N(C)C)[C@H]3C2)c1`, with 3.76%.
On to `O=C(Cn1ccc(=O)cc1)N1C[C@H]2CC[C@@H]1CN(c1ncccn1)C2`, for which the inhibition came out at 15.1%.
In the case of `CS(=O)(=O)N1C[C@@H]2COC[C@]2(C(=O)NCCc2cccs2)C1`, the inhibition was 3.36%.
With `CN(C)CCN1CC[C@H]2[C@@H]1CCN2Cc1ccc2c(c1)OCO2` the figure was 5.56%.
Then `O=C(c1ccco1)N1C[C@@H]2CN(c3ccccn3)C[C@@H]2C1`, with 6.11%; and `COCCN1C(=O)CC[C@]12CC[C@@H](NCc1nccs1)CC2`, with 7.27%.
Then `Cc1nc(CN(C)C(=O)c2ccc(Cn3cnnn3)cc2)cs1`, with 123%.
In the case of `O=S(=O)(NCCSc1nccn1C1CC1)c1ccccc1`, the inhibition turned out to be 67.7%.
As to `O=C(NCCc1ccccn1)[C@@]12CCO[C@@H]1CCN(c1ncccn1)C2`, the inhibition worked out at 18.5%.
Turning to `CN(C)S(=O)(=O)N1CC[C@]2(O)CCN(Cc3cccc(F)c3)C[C@@H]2C1`, the inhibition was 12.9%.
Then `COc1cccc(NC(=O)N2CC[C@@H]3CN(C)S(=O)(=O)[C@@H]3CC2)c1`, with -1.1%; and `O=C1[C@H]2CC[C@H](CN(C3CCOCC3)C2)N1Cc1cscn1`, with 8.93%; and `O=C(CCNC(=O)c1ccccc1F)NCCNc1cccnc1`, with 120%.
With `O=C(NCC1CC1)[C@H]1CC[C@@H]2[C@@H](CCN2Cc2ccoc2)O1` the figure was 10.8%.
With `O=C(N[C@@H]1CN(Cc2cccs2)[C@@H]2CCCO[C@@H]21)c1cscn1`, the inhibition was 11.8%.
With `Cc1ncc(CN2CCOC(CNc3cccnn3)C2)s1` (configuration not stated) the figure was 13.2%.
Then `CCn1nc(C)c(CNCCn2cc(C)cn2)c1C`, with -6.21%; and `Cc1noc([C@@H]2CC[C@@H]3[C@@H](CCN3S(=O)(=O)c3ccccc3)O2)n1`, with 21.6%; and `O=C([C@@H]1C[C@H]2[C@H](CCN2Cc2nccs2)O1)N1CCOCC1`, with 12.4%.
Then `O=C(CCn1cc(Cl)cn1)N1C[C@@H]2CC[C@H](C1)N(Cc1ccccn1)C2`, with 15.8%.
As to `Cc1cnccc1CN(C)C(=O)c1ccc(Cn2cnnn2)cc1`, the inhibition was 2.48%.
For the compound `CCc1[nH]c2c(CNc3cncc(C(=O)N(C)C)n3)cc(C)cc2c1C`, the inhibition stood at 32.3%.
Then `Cc1ccc(N2CCO[C@H]3CN(C(=O)c4cccc(C)n4)C[C@H]32)nn1`, with 5.75%; and `c1coc(CN2CCO[C@H]3[C@H](OCC4CC4)CC[C@@H]32)c1`, with 13.7%; and `c1cc2c(cc1CN1CC[C@H]3[C@H]1CCN3CC1CC1)OCO2`, with 5%.
Then `O=C(C[C@@H]1COC[C@H]2CN(Cc3ccc(F)cc3)C[C@@H]12)N1CCCCO1`, with 12.9%; and `Cn1cc(CN2CCO[C@H]3C(Cn4cccn4)CC[C@@H]32)cn1` (some centres not stated), with 11.4%.
Then `Cc1ccnc(NCCNC(=O)CCNC(=O)c2ccccc2F)c1`, with 34.8%.
As to `CNC(=O)[C@@H]1[C@@H](c2ccccc2)CN2CCN(Cc3ccco3)C[C@H]12`, the inhibition worked out at 0.822%.
With `O=C(N1CCOCC1CO)C1(c2cccs2)CCCC1` (configuration not stated) the figure was 8.7%; with `COc1cc(CN2CCCC[C@]3(C)NC(=O)CC[C@H]23)ccc1F`, 14.2%; with `CNC(=O)N1C[C@H]2C[C@H](C(=O)NCc3cccnc3)[C@@H](C1)O2`, 9.15%.
Then `CCc1[nH]c2c(CNc3cncc(C(=O)N(C)C)n3)cc(F)cc2c1C`, with 28.6%; and `CN(C(=O)c1cccc(C(=O)NCC(F)(F)F)c1)c1ccccc1`, with 3.94%.
Then `CS(=O)(=O)NC[C@]12COC[C@H]1CN(Cc1ccc3c(c1)OCO3)C2`, with 15.2%.
For `CCN1C(=O)[C@]2(CC[C@@H]3CN(S(=O)(=O)CC(C)C)C[C@@H]32)N=C1C`, the inhibition was 16.2%.
Then `CCN1C[C@H]2[C@@H](C1)N(S(=O)(=O)c1ccccc1F)CC[C@H]2OC`, with 18.4%; and `OCCCN(CCn1cncn1)c1ccccc1`, with 8.36%; and `CNc1cc(-c2cccc(CN)c2)c2cc[nH]c2n1`, with 53%.
For the compound `O=C1OCCN1CC(=O)N1C[C@H]2CC[C@@H]1CN(C(=O)c1ccccc1)C2`, the inhibition was 10.6%.
With `CC(C)CCNc1nnc(C(C)C)s1` the figure was 80.1%; with `O=C(c1ccc[nH]1)N1C[C@H](OCc2cccnc2)[C@H]2COC[C@H]21`, 16.2%.
Consider `O=C1N(Cc2ccccc2)C[C@H]2CN(Cc3ccccc3Cl)CCN12`, for which the inhibition came out at 12.1%.
With `Cn1cc(C(=O)N[C@@H]2CN(Cc3cccs3)[C@@H]3CCCO[C@@H]32)cn1` the figure was 16.3%; with `CC(C)Cc1ncc(CNc2cnccc2CO)s1`, 121%.
Then `COc1cc(CN2CCN(CC3CC3)[C@@H]3CS(=O)(=O)C[C@@H]32)cc(OC)c1`, with 7.26%; and `CCc1cc(CN2C[C@H]3CC[C@@H]2CN(C2Cc4ccccc4C2)C3)on1`, with 18.8%.

By inhibition is commonly meant the drop in the measured response relative to a control, in per cent.
